# Experimental data reported in PubChem BioAssay (EPA / NIEHS).
# Results filed as inconclusive are left out. Active and inactive are the calls of the source. How the source made its calls, unless noted: active means hit-call score of the fitted dose curve at least 0.9, where 1 is the maximum; inactive means score below 0.9.
# What was measured:
# [1] = target: Retinoic acid receptor RXR-alpha (Homo sapiens) (UniProt P19793); assay: ATG_RXRa_TRANS: Attagene TRANS-FACTORIAL HepG2 Assay for human Retinoid X Receptor alpha (RXRa) (AID 2283012; active means hit-call score of the fitted dose curve at least 0.9, where 1 is the maximum)
# In short: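 Transient transfection of human HepG2 with multiple GAL4-UAS reporter constructs; 24 h compound exposure; total RNA isolated, reverse-transcribed, PCR-amplified, 6-FAM labelled, HpaI-cut, resolved by capillary electrophoresis. Positive-direction fit versus DMSO.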
# [2] = target: human Retinoid X Receptor beta (RXRb), RXRB (gene 6257) (UniProt P28702); assay: ATG_RXRb_TRANS: Attagene TRANS-FACTORIAL HepG2 Assay for human Retinoid X Receptor beta (RXRb) (AID 2283013; active means hit-call score of the fitted dose curve at least 0.9, where 1 is the maximum)
# In short: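 Transfect HepG2 with GAL4-UAS multi-reporter constructs (chimeric NR-Gal4, TRANS format); dose compound 24 h; isolate RNA, RT-PCR, FAM primer extension, HpaI digest; quantify by capillary electrophoresis; positive direction vs DMSO.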
# [3] = read-out: E-selectin (Homo sapiens) (UniProt P16581); assay: BSK_3C_Eselectin: BioMAP Diversity Plus: 3C Assay for Eselectin Biomarker Activity (AID 2283015); settings: primary human endothelial cells (HUVEC); actives raise or lower the signal;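 on outcome: cell surface E-selectin protein quantified by ELISA 24 h after dosing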
# In short: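 Human vascular endothelium from umbilical vein is exposed to test chemicals for 24 h. E-selectin levels are read by ELISA and compared with DMSO controls.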
# [4] = read-out: Interleukin-1 alpha (IL1a), IL1A (gene 3552); assay: BSK_BE3C_IL1a: BioMAP Diversity Plus: BE3C Assay for Interleukin-1 alpha (IL1a) Biomarker Activity (AID 2283016); settings: primary human bronchial epithelial cells; actives raise or lower the signal
# In short: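 BE3C primary human bronchial epithelium; cpd 24 h; IL-1a by ELISA; bidirectional fit vs DMSO; parallel SRB (0.1% SRB, 10% TCA fix, 560 nm) for cytotoxicity.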
# [5] = read-out: Monocyte Chemoattractant Protein-1 (MCP1), CCL2 (gene 6347); assay: BSK_3C_MCP1: BioMAP Diversity Plus: 3C Assay for Monocyte Chemoattractant Protein-1 (MCP1) Biomarker Activity (AID 2283017); settings: primary human endothelial cells (HUVEC); actives raise or lower the signal
# In short: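 Endothelial cells from human umbilical vein are dosed with chemical, cultured 24 h, then assayed for MCP-1 by ELISA; both increases and decreases are modelled against DMSO controls.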
# [6] = read-out: Monocyte Chemoattractant Protein-1 (MCP1), CCL2 (gene 6347); assay: BSK_4H_MCP1: BioMAP Diversity Plus: 4H Assay for Monocyte Chemoattractant Protein-1 (MCP1) Biomarker Activity (AID 2283018); settings: primary human endothelial cells (HUVEC); actives raise or lower the signal
# In short: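 ELISA read-out of MCP-1 from human vascular endothelial primary cells taken at 24 hours after compound exposure. Activity was fitted in both directions relative to DMSO, which served as negative control.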
# [7] = read-out: Interleukin-8 (IL8), CXCL8 (gene 3576); assay: BSK_3C_IL8: BioMAP Diversity Plus: 3C Assay for Interleukin-8 (IL8) Biomarker Activity (AID 2283020); settings: primary human endothelial cells (HUVEC); actives raise or lower the signal
# In short: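 ELISA read-out of IL-8 from human umbilical vein endothelium, measured 24 h after chemical dosing. Activity is expressed relative to DMSO negative control, with both increases and decreases fitted.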
# [8] = read-out: Monokine induced gamma interferon (MIG), CXCL9 (gene 4283); assay: BSK_3C_MIG: BioMAP Diversity Plus: 3C Assay for Monokine induced gamma interferon (MIG) Biomarker Activity (AID 2283021); settings: primary human endothelial cells (HUVEC); actives raise or lower the signal
# In short: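 Read-out is ELISA detection of MIG on human umbilical vein endothelial cells, taken 24 h after dosing. Gain or loss of signal was scored relative to DMSO controls using bidirectional curve fitting.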
# [9] = BSK_3C_SRB: Viability Assessment in the BioMAP Diversity Plus: 3C Assay (AID 2283023); settings: primary human endothelial cells (HUVEC);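 further: fitted both ways against DMSO so a hit may be signal rise or drop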
# In short: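 Cells were dosed with chemical, cultured 24 h, fixed with 10% TCA, stained with 0.1% SRB and read at 560 nm. Human umbilical vein endothelium was used; DMSO served as negative control and baseline.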
# [10] = BSK_3C_Vis: BioMAP Diversity Plus: 3C Assay for Morphology Visualization (AID 2283025); settings: primary human endothelial cells (HUVEC);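 further: fitted both ways so gain or loss versus DMSO counts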;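 on AC50: light microscopy image of cell morphology used as background control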
# In short: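 Chemicals were added to primary human umbilical vein endothelium, cells were incubated 24 h, and morphology was then visualized by light microscopy. Gain or loss of signal was fitted bidirectionally relative to DMSO.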
# [11] = read-out: Pselectin, SELP (gene 6403); assay: BSK_4H_Pselectin: BioMAP Diversity Plus: 4H Assay for Pselectin Biomarker Activity (AID 2283026); settings: primary human endothelial cells (HUVEC); actives raise or lower the signal
# In short: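 ELISA read-out of P-selectin on human umbilical vein endothelium after 24 h of dosing. Values derive from bidirectional fitting relative to DMSO. Parallel SRB protein staining flagged overt cytotoxicity.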
# [12] = BSK_4H_SRB: Viability Assessment in the BioMAP Diversity Plus: 4H Assay (AID 2283027); settings: primary human endothelial cells (HUVEC);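 further: cells exposed to compound for 24 h before staining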;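 on AC50: curves fitted both ways versus DMSO so AC50 may be loss or gain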
# In short: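 Human umbilical vein endothelial cells, 24 h after chemical dosing; total protein measured by 0.1% sulforhodamine B staining after 10% TCA fixation, read at 560 nm. Bidirectional fitting against DMSO.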
# [13] = BSK_BE3C_SRB: Viability Assessment in the BioMAP Diversity Plus: BE3C Assay (AID 2283028); settings: primary human bronchial epithelial cells
# In short: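 Overt cytotoxicity was assessed as total protein in confluent human primary bronchial epithelial cultures 24 h after chemical addition, using 0.1% sulforhodamine B staining read at 560 nm.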
# [14] = read-out: Thrombomodulin, THBD (gene 7056); assay: BSK_3C_Thrombomodulin: BioMAP Diversity Plus: 3C Assay for Thrombomodulin Biomarker Activity (AID 2283029); settings: primary human endothelial cells (HUVEC); actives raise or lower the signal
# In short: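 Read-out is ELISA of thrombomodulin on human umbilical vein endothelium 24 h after chemical dosing. Gain or loss of signal is scored relative to DMSO. Overt cytotoxicity is checked in parallel cultures by sulforhodamine B staining.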
# [15] = read-out: Urokinase-type plasminogen activator receptor (uPAR), PLAUR (gene 5329); assay: BSK_4H_uPAR: BioMAP Diversity Plus: 4H Assay for Urokinase-type plasminogen activator receptor (uPAR) Biomarker Activity (AID 2283030); settings: primary human endothelial cells (HUVEC); actives raise or lower the signal
# In short: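 Chemicals are dosed onto human vascular endothelial primary cells (umbilical vein). After 24 h, uPAR is read by ELISA. Gain or loss of signal is fitted relative to DMSO.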
# [16] = target: human Vitamin D Receptor (VDR), VDR (gene 7421) (UniProt P11473); assay: ATG_VDR_TRANS: Attagene TRANS-FACTORIAL HepG2 Assay for human Vitamin D Receptor (VDR) (AID 2283022; active means hit-call score of the fitted dose curve at least 0.9, where 1 is the maximum)
# In short: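 Fluorescence of labelled reporter cDNA fragments, resolved by capillary electrophoresis, gives mRNA induction after 24 h treatment of HepG2 cells carrying transfected Gal4-fusion reporter units. Activity is fitted in the positive direction with DMSO as baseline.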
# [17] = target: human Thyroid Receptor alpha (THRa1), THRA (gene 7067) (UniProt P10827); assay: ATG_THRa1_TRANS: Attagene TRANS-FACTORIAL HepG2 Assay for human Thyroid Receptor alpha (THRa1) (AID 2283014; active means hit-call score of the fitted dose curve at least 0.9, where 1 is the maximum)
# In short: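 First, HepG2 cells receive multiple GAL4-UAS reporter units and the chimeric receptor. They are then dosed for 24 h, after which RNA is reverse-transcribed, amplified, labelled, HpaI-cut and sized by capillary electrophoresis; gain relative to DMSO is scored.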
# [18] = read-out: Human Leukocyte Antigen - DR isotype (HLADR), HLA-DRA (gene 3122); assay: BSK_3C_HLADR: BioMAP Diversity Plus: 3C Assay for Human Leukocyte Antigen - DR isotype (HLADR) Biomarker Activity (AID 2283019); settings: primary human endothelial cells (HUVEC); actives raise or lower the signal;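 further: ELISA of cell-surface HLA-DR on HUVEC 24 h after dosing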
# In short: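 Endothelial cells from human umbilical vein are treated with test chemical; after 24 h, HLA-DR levels are measured by ELISA. Data are fitted in both directions using DMSO as the baseline.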
# Retinoic acid receptor RXR-alpha (Homo sapiens), sequence (P19793 whole entry, looked up, the tested form may be a part): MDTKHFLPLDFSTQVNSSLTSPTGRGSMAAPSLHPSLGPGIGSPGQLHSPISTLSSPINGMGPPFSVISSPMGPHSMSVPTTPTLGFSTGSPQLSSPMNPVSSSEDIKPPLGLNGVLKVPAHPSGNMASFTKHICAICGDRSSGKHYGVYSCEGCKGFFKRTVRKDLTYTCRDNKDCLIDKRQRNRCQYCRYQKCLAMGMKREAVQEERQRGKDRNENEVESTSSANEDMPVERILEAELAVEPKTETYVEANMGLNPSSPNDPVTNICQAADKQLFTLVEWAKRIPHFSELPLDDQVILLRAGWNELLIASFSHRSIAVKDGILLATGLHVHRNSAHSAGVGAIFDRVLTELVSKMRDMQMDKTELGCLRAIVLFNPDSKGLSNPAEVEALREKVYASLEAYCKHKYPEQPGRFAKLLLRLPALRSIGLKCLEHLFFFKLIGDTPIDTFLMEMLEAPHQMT
# E-selectin (Homo sapiens), sequence (P16581 whole entry, looked up): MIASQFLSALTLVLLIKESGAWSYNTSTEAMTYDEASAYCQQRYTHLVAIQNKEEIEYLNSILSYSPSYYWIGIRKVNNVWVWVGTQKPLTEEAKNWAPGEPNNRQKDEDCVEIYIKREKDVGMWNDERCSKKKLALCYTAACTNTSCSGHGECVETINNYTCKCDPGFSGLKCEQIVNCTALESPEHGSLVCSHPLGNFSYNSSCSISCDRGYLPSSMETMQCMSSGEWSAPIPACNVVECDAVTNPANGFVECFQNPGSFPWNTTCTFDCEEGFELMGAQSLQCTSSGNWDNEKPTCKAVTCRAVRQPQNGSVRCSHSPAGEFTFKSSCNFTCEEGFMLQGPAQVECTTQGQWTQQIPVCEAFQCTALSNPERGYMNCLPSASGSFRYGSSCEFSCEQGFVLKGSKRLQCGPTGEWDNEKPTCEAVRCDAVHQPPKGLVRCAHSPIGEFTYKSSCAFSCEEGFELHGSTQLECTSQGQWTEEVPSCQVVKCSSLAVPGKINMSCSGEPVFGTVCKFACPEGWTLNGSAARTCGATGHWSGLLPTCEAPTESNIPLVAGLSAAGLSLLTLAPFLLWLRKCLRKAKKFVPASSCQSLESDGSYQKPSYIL
# human Vitamin D Receptor (VDR), VDR (gene 7421), sequence (P11473 whole entry, looked up, the tested form may be a part): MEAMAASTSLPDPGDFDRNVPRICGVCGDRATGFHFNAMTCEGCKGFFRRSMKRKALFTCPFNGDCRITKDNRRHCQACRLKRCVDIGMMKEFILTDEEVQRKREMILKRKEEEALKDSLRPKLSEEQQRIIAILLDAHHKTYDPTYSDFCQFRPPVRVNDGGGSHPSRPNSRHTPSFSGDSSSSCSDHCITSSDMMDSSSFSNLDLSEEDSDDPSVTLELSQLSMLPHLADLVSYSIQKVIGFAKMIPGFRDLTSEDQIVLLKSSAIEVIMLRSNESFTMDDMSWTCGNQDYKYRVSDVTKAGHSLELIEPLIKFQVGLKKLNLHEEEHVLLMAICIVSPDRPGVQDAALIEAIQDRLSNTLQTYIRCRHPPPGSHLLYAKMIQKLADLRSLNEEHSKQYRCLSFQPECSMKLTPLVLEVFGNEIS
# human Retinoid X Receptor beta (RXRb), RXRB (gene 6257), sequence (P28702 whole entry, looked up, the tested form may be a part): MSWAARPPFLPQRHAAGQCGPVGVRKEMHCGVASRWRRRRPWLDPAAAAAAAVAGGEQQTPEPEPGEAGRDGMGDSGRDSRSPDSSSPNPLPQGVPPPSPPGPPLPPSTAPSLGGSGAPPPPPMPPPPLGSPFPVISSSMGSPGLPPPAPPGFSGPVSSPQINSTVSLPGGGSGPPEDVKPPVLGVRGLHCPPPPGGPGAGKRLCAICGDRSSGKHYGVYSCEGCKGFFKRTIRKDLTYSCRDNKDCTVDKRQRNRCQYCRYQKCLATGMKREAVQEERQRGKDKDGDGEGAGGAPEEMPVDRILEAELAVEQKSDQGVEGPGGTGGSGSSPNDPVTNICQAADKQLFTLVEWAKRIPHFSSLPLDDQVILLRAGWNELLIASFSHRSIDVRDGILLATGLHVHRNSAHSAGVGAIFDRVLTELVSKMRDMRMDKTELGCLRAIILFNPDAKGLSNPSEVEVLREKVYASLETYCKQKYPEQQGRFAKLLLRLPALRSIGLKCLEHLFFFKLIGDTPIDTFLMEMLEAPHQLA
# human Thyroid Receptor alpha (THRa1), THRA (gene 7067), sequence (P10827 whole entry, looked up, the tested form may be a part): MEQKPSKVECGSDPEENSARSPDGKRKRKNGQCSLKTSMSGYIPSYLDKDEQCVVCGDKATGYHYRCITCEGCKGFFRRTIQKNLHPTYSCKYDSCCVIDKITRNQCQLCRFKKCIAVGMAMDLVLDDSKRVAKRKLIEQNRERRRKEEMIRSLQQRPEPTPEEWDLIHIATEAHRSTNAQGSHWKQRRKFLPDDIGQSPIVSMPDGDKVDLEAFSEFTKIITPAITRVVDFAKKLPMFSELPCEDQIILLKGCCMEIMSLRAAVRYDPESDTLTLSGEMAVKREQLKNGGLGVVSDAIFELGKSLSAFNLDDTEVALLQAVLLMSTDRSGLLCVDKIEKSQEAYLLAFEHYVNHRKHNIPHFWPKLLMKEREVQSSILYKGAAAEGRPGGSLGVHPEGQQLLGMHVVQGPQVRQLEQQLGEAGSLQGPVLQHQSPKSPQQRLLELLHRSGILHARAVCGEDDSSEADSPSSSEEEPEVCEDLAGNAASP
smiles,measurement,setting,value
CCCCC(CC)CO[N+](=O)[O-] (configuration not stated),outcome,[1],inactive
same,AC50,[2],99.5 µM (active)
same,AC50,[3],35.8 µM (active)
same,outcome,[4],inactive
same,outcome,[5],inactive
same,AC50,[6],20 µM (active)
same,outcome,[7],inactive
same,outcome,[8],inactive
same,AC50,[9],34.9 µM (active)
same,AC50,[10],37.4 µM (active)
same,AC50,[11],30.6 µM (active)
same,AC50,[12],36.1 µM (active)
same,outcome,[13],inactive
same,outcome,[14],inactive
same,AC50,[15],33 µM (active)
CCCCCCCCSC(=O)Oc1cc(Cl)nnc1-c1ccccc1,outcome,[1],inactive
same,outcome,[2],inactive
same,outcome,[16],inactive
C=CC(=O)N(C)C,outcome,[1],inactive
same,outcome,[17],inactive
same,outcome,[16],inactive
OCc1ccco1,outcome,[1],inactive
same,outcome,[3],inactive
same,outcome,[4],inactive
same,outcome,[5],inactive
same,outcome,[6],inactive
same,outcome,[18],inactive
same,outcome,[7],inactive
same,outcome,[8],inactive
same,outcome,[16],inactive
same,outcome,[9],inactive
same,outcome,[10],inactive
same,outcome,[11],inactive
same,outcome,[12],inactive
same,outcome,[13],inactive
same,outcome,[14],inactive
same,outcome,[15],inactive
CCC[CH2][Sn]([CH2]CCC)([CH2]CCC)[O]C(=O)c1ccccc1,AC50,[1],0.00575 µM (active)
same,AC50,[2],0.105 µM (active)
same,outcome,[16],inactive
COc1ccc(C=O)cc1OC,outcome,[1],inactive
same,outcome,[17],inactive
O=C1C(Cl)=C(Cl)C(=O)c2ccccc21,outcome,[1],inactive
same,outcome,[2],inactive
same,outcome,[16],inactive
CCOC(=O)CP(=O)(OCC)OCC,outcome,[1],inactive
same,outcome,[17],inactive
Clc1nc(Cl)nc(Cl)n1,outcome,[1],inactive
same,outcome,[17],inactive
same,outcome,[16],inactive
Cn1sc(Cl)cc1=O,outcome,[1],inactive
same,outcome,[3],inactive
same,outcome,[4],inactive
same,outcome,[5],inactive
same,outcome,[6],inactive
same,outcome,[7],inactive
same,outcome,[8],inactive
same,outcome,[9],inactive
same,outcome,[10],inactive
same,AC50,[11],9.68 µM (active)
same,outcome,[12],inactive
same,outcome,[13],inactive
same,outcome,[14],inactive
same,outcome,[15],inactive
CCOP(=S)(OCC)SCCS(=O)(=O)CC,outcome,[1],inactive
same,outcome,[17],inactive
same,outcome,[3],inactive
same,outcome,[4],inactive
same,outcome,[5],inactive
same,outcome,[6],inactive
same,outcome,[7],inactive
same,outcome,[8],inactive
same,outcome,[16],inactive
same,outcome,[9],inactive
same,outcome,[10],inactive
same,outcome,[11],inactive
same,outcome,[12],inactive
same,outcome,[13],inactive
same,outcome,[14],inactive
same,outcome,[15],inactive
O=C(Cl)c1ccc(Cl)cc1,outcome,[1],inactive
same,outcome,[17],inactive
O=CC=O,outcome,[1],inactive
same,outcome,[17],inactive
CCCCP(CCCC)CCCC,outcome,[1],inactive
same,outcome,[17],inactive
same,outcome,[16],inactive
